Hits are enriched below; roughly 1.4% of the tested compounds scored in any of these assays.
GC-B act = GC-B (human) receptor activation | P20594 | HEK293-GC-B cells, CNP EC30, cGMP TR-FRET; 0% at EC30 CNP, 100% saturating CNP | activation, % at 10 µM | hit rate 0.11% among 370,000;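 active means activation at 10 µM reaching about 35% in either raw or pattern-adjusted values, limit read from the data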
APOBEC3G inh = inhibitors of human APOBEC3G DNA deaminase; AID 493012; inhibition, % at 20 µM; hit rate 0.28% among 330,000; Q9HC16; recombinant A3G, ssDNA deamination FAM/TAMRA fluorescence;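 active means inhibition of at least 40% at 20 µM, with no more than 30% in the related APOBEC3A deaminase screen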;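 further: plate controls were DMSO wells with A3G for no effect and wells lacking A3G enzyme for full effect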
Target sequence (Q9HC16 whole entry, looked up): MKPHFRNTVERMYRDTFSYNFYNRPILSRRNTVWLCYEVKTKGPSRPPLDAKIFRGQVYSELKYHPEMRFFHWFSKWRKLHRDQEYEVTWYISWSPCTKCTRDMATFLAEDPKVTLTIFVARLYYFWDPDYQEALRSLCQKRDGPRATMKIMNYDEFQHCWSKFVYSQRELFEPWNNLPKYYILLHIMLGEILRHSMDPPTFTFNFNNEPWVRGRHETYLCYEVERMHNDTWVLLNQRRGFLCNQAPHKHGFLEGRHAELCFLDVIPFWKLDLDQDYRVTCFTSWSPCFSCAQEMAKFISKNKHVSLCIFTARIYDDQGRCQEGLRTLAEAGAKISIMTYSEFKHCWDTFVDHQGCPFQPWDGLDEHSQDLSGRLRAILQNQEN
A3A deaminase = blocks human APOBEC3A ssDNA deamination. P31941. recombinant A3A, FAM/TAMRA ssDNA deamination fluorescence. inhibition, % at 20 µM. hit rate 0.41% among 330,000;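 active means at least 40% inhibition at 20 µM here, with at most 30% in a related deaminase screen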;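 further: plate controls were A3A with DMSO for no effect and wells lacking A3A enzyme for full effect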
Target sequence (P31941 whole entry, looked up): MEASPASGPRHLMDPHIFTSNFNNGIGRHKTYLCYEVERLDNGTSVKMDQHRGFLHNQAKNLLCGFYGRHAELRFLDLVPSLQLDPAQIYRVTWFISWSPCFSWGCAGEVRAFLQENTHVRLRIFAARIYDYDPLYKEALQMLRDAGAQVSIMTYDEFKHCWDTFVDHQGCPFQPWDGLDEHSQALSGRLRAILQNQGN
GC-A act = GC-A (human) enzyme activation | HEK293 GC-A cells, cGMP TR-FRET, EC30 ANP; 0% at EC30 ANP, 100% saturating ANP | activation, % at 10 µM | AID 1671463 | hit rate 0.14% among 370,000 | P16066; in the data active means activation above about 40%
FAS-TE inh = blocks the thioesterase domain of human fatty acid synthase | P49327 | recombinant FAS-TE, OMFH fluorogenic substrate, fluorescence endpoint | inhibition, % at 15 µM | hit rate 0.67% among 360,000;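 active means compounds whose normalised, plate-corrected inhibition of enzyme fluorescence in the single-dose primary screen is 50% or more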;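 further: 0% = DMSO with enzyme and 100% = substrate without enzyme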
A3A conf = confirmation of human APOBEC3A DNA deaminase inhibitors. inhibition, % at 20 µM. AID 493151. shares compounds with A3A deaminase. hit rate 63% among 1,400. recombinant A3A, ssDNA deaminase UDG fluorescence assay;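 active means inhibition reaching a set limit, 80% of the first screen's cutoff, at 20 µM in any replicate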;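 further: plate controls were DMSO wells with A3A for no effect and wells lacking A3A enzyme for full effect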
UDG A3A counter = counter-screen for APOBEC3A inhibitors: UDG. UDG counterscreen, FAM/TAMRA uracil oligo fluorescence. inhibition, % at 20 µM. AID 504714. shares compounds with A3A deaminase. 1,000 tested, under 10 active; call rule not given here
Numbers without * were called inactive; . = not tested or not shown.

SMILES	GC-B act	APOBEC3G inh	A3A deaminase	GC-A act	FAS-TE inh	others
Cc1cccc(CC(=O)N2CCC(N3CCC(C(=O)N4CCOCC4)CC3)CC2)c1	2	-5	98*	-1	-4	A3A conf=-6;UDG A3A counter=-3
C[C@@H]1O[C@@H](n2c3ccc(Cl)cc3c3ccc4c5cc(Cl)ccc5[nH]c4c32)[C@H](O)[C@H](O)[C@H]1O	0	.	.	1	.
O=C(CSc1nc2ccccc2c(=O)[nH]1)c1cccs1	-9	0	44*	0	-6	A3A conf=0
CC(=O)c1ccc(S(=O)(=O)Nc2cccc(-n3cnnn3)c2)cc1	-1	22	43*	5	-1	A3A conf=31
Cc1cc(C)c(C)c(S(=O)(=O)N2CCC(C(=O)Nc3ccc(S(=O)(=O)N4CCOCC4)cc3)CC2)c1C	5	4	41*	-1	39	A3A conf=2
CCOC(=O)c1c(NC(=O)Cn2nc(C(F)(F)F)cc2C)sc(C)c1C	-8	-6	45*	-13	-9	A3A conf=1;UDG A3A counter=4
COCc1c(C(=O)N2CCN(Cc3nc4ccccc4s3)CC2)oc2ccccc12	5	20	63*	1	-21	A3A conf=72*;UDG A3A counter=-2
COc1ccccc1C(=O)Nc1ccc(Cc2ccncc2)cc1	-5	-6	2	2	-6
CS(=O)(=O)N(CC(=O)NCCc1ccccc1)C1CCCCC1	-1	-5	-5	0	-2
Cc1ccc(C(=O)NNC(=O)CCCN2C(=O)/C(=C/c3ccccc3Cl)SC2=S)cc1	0	0	2	2	13
COc1ccc(C(=O)CCS(=O)(=O)c2ccc(C)cc2)cc1	-2	-10	-5	9	0
O=C(Nc1ccc(Br)cc1)OC1CC2CC1[C@H]1CCCCN1C2 (stereo partly drawn)	-5	.	.	-3	.
CC(OC(=O)c1cccc([N+](=O)[O-])c1)C(=O)NCc1ccc2c(c1)OCO2 (stereo not drawn)	0	-4	49*	2	10	A3A conf=-6;UDG A3A counter=-3
Cc1ccccc1N1CC(C(=O)Nc2nnc(SCC(=O)Nc3nccs3)s2)CC1=O (stereo not drawn)	-4	-10	48*	-2	-6	A3A conf=9;UDG A3A counter=6
Cc1ccc[n+](CC(=O)Nc2cc(C(F)(F)F)ccc2N2CCOCC2)c1	4	11	48*	2	-6	A3A conf=65*;UDG A3A counter=3
C[C@H](CO)N1C[C@H](C)[C@@H](CN(C)C(=O)NC2CCCCC2)Oc2ccc(NC(=O)Nc3ccc(C(F)(F)F)cc3)cc2C1=O	-2	-2	-2	2	12
O=C(Cn1ncc(Cl)c(Cl)c1=O)Nc1ccc2c(c1)OCO2	-3	10	8	0	2
COC(=O)C1=C(C)N(Cc2ccccc2)C(=NCCc2ccccn2)N[C@H]1c1cccc(F)c1	-26	15	48*	-18	-14	A3A conf=63*;UDG A3A counter=-4
O=C(CSc1nnnn1-c1ccccc1)N1CCc2ccccc21	1	17	41*	0	-1	A3A conf=62*;UDG A3A counter=-2
Cc1ccc(N2CC(C(=O)NCc3nnnn3-c3ccc(C)c(C)c3)CC2=O)cc1 (stereo not drawn)	-3	-3	52*	2	-3	A3A conf=6;UDG A3A counter=-14
Cc1ccsc1C(=O)N1CCC1(C)C(=O)Nc1cccc(C#N)c1 (stereo not drawn)	1	.	.	2	8
Cn1cc(/C=N/NC(=O)c2cc3cc(Br)ccc3o2)c2ccccc21	1	16	52*	13	-6	A3A conf=58*;UDG A3A counter=-1
O=C(NC1CCCN(CCc2ccccc2)C1)c1c[nH]c2ccccc12 (stereo not drawn)	-1	4	-8	-3	-9
Cc1cccc(-c2cccc3c4c([nH]c23)[C@@H]2C[C@H](N(C)C(=O)Nc3ccccc3)[C@H]([C@H](C)O)CN2CC4)c1	-5	.	.	-2	.
O=C(N=C1N(CC2CC2)CC2(C=C3CCCCC3n3c(=O)n(-c4ccccc4)c(=O)n32)N1C(=O)OCc1ccccc1)c1ccccc1 (stereo not drawn)	-12	.	.	-15	.
SMILES	GC-B act	APOBEC3G inh	A3A deaminase	GC-A act	FAS-TE inh	others
COC(=O)C[C@@H]1C[C@H]2c3cc(NC(=O)Nc4ccccc4F)ccc3O[C@H]2[C@@H](CO)O1	1	.	.	6	.
CCN(CC)C(=O)CC[C@H]1CC[C@]2(CCCN(Cc3nccn3C)C2)O1	-6	.	.	2	.
COC(=O)[C@]12C[C@H](CC(=O)NCc3cccc4ccccc34)C(=O)N(Cc3ccc(Cl)cc3Cl)C1=C[C@H](C(C)C)O[C@@H]2C1CC1	2	.	.	-6	.
CC1(C)CC2CC(C)(CN2S(=O)(=O)c2cccc(C(=O)OCC(=O)NC(N)=O)c2)C1 (stereo not drawn)	-2	4	54*	0	-1	A3A conf=1
CCN1CCN(c2ccc(S(=O)(=O)N3CCCCC3)cc2NC(=O)/C=C/c2ccc([N+](=O)[O-])cc2)CC1	0	12	40*	-5	28	A3A conf=18
COCCN1CCCc2nc(-c3ccc(Br)cc3)ccc21	8	.	.	7	.
COc1ccccc1OCC(=O)N1CCN(S(=O)(=O)c2ccc(Cl)cc2)CC1	2	5	53*	-3	0	A3A conf=1
C[N+](C)(C)CCN(Cc1ccc(Cl)cc1)c1ccccn1	-4	16	58*	3	-5	A3A conf=68*;UDG A3A counter=1
C/C=C/c1ccc([C@H]2[C@@H](CN(CC(C)C)S(=O)(=O)c3ccccc3[N+](=O)[O-])N(C(=O)Nc3cccc(OC)c3)[C@H]2CO)cc1	1	.	.	-4	.
O=C(Cc1c[nH]c2ccccc12)N1CCN(S(=O)(=O)c2ccc(Cl)cc2)CC1	-5	0	40*	-6	6	A3A conf=0
CCCC[C@H]1C2CC(OC(=O)Nc3cccc(Cl)c3)C(C2)[C@H]2CCCCN21 (stereo partly drawn)	2	.	.	0	.
CCSCc1nnc(SCC(=O)Nc2ccc(OC)cc2)n1C	7	18	56*	-2	-10	A3A conf=63*;UDG A3A counter=5
COc1cccc(NC(=O)CN(c2ccc([N+](=O)[O-])cc2)S(=O)(=O)c2ccccc2)c1	3	-11	0	-2	34
CCCCn1c(N)c(N(CCOC)C(=O)c2cc(-c3ccco3)nc3ccccc23)c(=O)[nH]c1=O	3	18	42*	-1	-6	A3A conf=30*;UDG A3A counter=-1
CCOc1ccc(NC(=O)CC2C(=O)N(c3ccccc3)C(=O)N2CCc2cccs2)cc1 (stereo not drawn)	5	-6	72*	0	4	A3A conf=-51;UDG A3A counter=-2
CS(=O)(=O)c1sc(C#N)c2c1C(=O)CC(c1ccccc1)C2 (stereo not drawn)	48*	-1	4	-3	16
CS(=O)(=O)c1ccc2sc(NC(=O)c3cc4ccccc4o3)nc2c1	2	27	53*	2	-5	A3A conf=24
Cc1nn(-c2ccccc2)c(N2CCCC2)c1/C=N/NC(=O)c1cc(-c2ccccc2)nc2ccccc12	3	-1	0	-5	43
CCCSc1nc(N2CCOCC2)c2c(c1C#N)CCCC2	-23	4	3	-28	44
CCOC(=O)c1ccc2c(c1)N(CC)C(=O)c1ccccc1S2	.	12	52*	.	3	A3A conf=72*;UDG A3A counter=-3
COc1cc(F)ccc1-c1cc(C(=O)NCc2cccc(Cl)c2)[nH]n1	2	.	.	-2	16
CC[n+]1ccccc1/C=C/Nc1ccccc1	2	18	61*	3	-5	A3A conf=70*;UDG A3A counter=7

Assay outcomes: PubChem BioAssay, Sanford-Burnham Center for Chemical Genomics
